Whole data set: some 2,900 compounds, median “NF-kB SEAP reporter activity, fold change vs agonist alone” near 0.99, cut for the highest 2% near 2.6. Shown is part of a subset that was picked to be rich in the highest values.

This note sets out measurements from the supplement of paper PMC10037445.

Assay [1] concerns RAW-Dual. Nature of the assay: NF-kB SEAP reporter activity, fold change vs agonist alone; higher = enhanced NF-kB activity. The settings on record: library stock concentration (final ~1000-fold dilution): 10 mM. An outline of the steps: (§1)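 After 50 nL of library stock was delivered by pin tool to RAW-Dual macrophages (50,000 cells/well, DMEM, 384-well plates), a PRR agonist was added 1 h later and the plates were kept at 37 °C, 5% CO2. Twenty hours later, IRF was read from supernatant by QuantiLuc luminescence and NF-κB by QuantiBlue absorbance at 620 nm. Reporter activity is stated as fold change over agonist-alone wells. Wells with IncuCyte confluency under 70% of agonist controls in both mask sets were counted as cytotoxic.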

In assay [2] the test system is RAW-Dual. Nature of the assay: NF-kB SEAP reporter activity, fold change vs agonist alone; cytotoxicity flag (confluency mask): not cytotoxic; higher = enhanced NF-kB activity. The method in brief: as §1
The test system of assay [3] is RAW-Dual. Nature of the assay: NF-kB SEAP reporter activity, fold change vs agonist alone; cytotoxicity flag (confluency mask): cytotoxic (confluency <70% of control); higher = enhanced NF-kB activity. The method in brief:
as §1

Setting [4] is: cytotoxicity flag (confluency mask): not cytotoxic, agonist: Imiquimod (TLR7) […].
Setting [5] is: cytotoxicity flag (confluency mask): not cytotoxic, agonist: MPLA (TLR4) […].
Setting [6] is: agonist: ODN 1826 (TLR9) 0.5 ug/mL.
The mark [7] stands for this setting: agonist: Pam2CSK4 (TLR2/6) 0.1 ug/mL.
Setting [8] is: agonist: Pam3CSK4 (TLR2/1) 0.1 ug/mL.

Take `CCOc1cc(N)c([N+](=O)[O-])cc1C(=O)NC1CCN(CC2CC=CCC2)CC1.O=C(O)C(O)C(O)C(=O)O` (stereo not drawn): the “NF-kB SEAP reporter activity” value with RAW-Dual [1] (setting [4]) is 1.28; in the assay with RAW-Dual [1] (setting [5]) it was 1.03.

Consider `CCC(Nc1ncnc2[nH]cnc12)c1oc2ccccc2c(=O)c1-c1cccc(F)c1` (stereo not drawn), for which the “NF-kB SEAP reporter activity” value in the assay on RAW-Dual [1] (setting [4]) was found to be 0.582; in the assay with RAW-Dual [1] (setting [5]) it was 0.924.

As to `CCC(Nc1ncnc2[nH]cnc12)c1oc2ccccc2c(=O)c1-c1cccc(F)c1` (stereo not drawn) (library stock concentration (final ~1000-fold dilution): 10 mM), the “NF-kB SEAP reporter activity” value in the assay with RAW-Dual [2] (agonist: LPS (TLR4) 0.1 ug/mL) was 0.907; in the assay with RAW-Dual [2] (setting [6]), 0.718; with RAW-Dual [2] (setting [7]) it was 0.443; in the assay with RAW-Dual [2] (setting [8]) it was 0.61.

Regarding `O=C(Oc1cccc(F)c1OC(=O)c1cccc(O)c1)c1cccc(O)c1`, the “NF-kB SEAP reporter activity” value with RAW-Dual [1] (cytotoxicity flag (confluency mask): cytotoxic (confluency <70% of control), agonist: Imiquimod (TLR7) […]) amounted to 0.964; in the assay with RAW-Dual [1] (cytotoxicity flag (confluency mask): cytotoxic (confluency <70% of control), agonist: MPLA (TLR4) […]), 1.24.

As to `O=C(Oc1cccc(F)c1OC(=O)c1cccc(O)c1)c1cccc(O)c1` (library stock concentration (final ~1000-fold dilution): 10 mM), the “NF-kB SEAP reporter activity” value with RAW-Dual [3] (agonist: LPS (TLR4) 0.1 ug/mL) worked out at 1.21; in the assay on RAW-Dual [3] (setting [6]) it was 0.597; in the assay on RAW-Dual [3] (setting [7]), 0.639; with RAW-Dual [3] (setting [8]) it was 0.541.

`CC(C)C(NC(=O)c1ccc2ccccc2n1)C(=O)NC(CC(=O)O)C(=O)COc1c(F)cccc1F` (stereo not drawn) (library stock concentration (final ~1000-fold dilution): 10 mM): the “NF-kB SEAP reporter activity” value with RAW-Dual [2] (agonist: LPS (TLR4) 0.1 ug/mL) is 1.05; in the assay on RAW-Dual [2] (setting [6]), 1.05; with RAW-Dual [2] (setting [7]) it was 1.03; in the assay with RAW-Dual [2] (setting [8]) it was 1.26.

For the compound `CC(C)C(NC(=O)c1ccc2ccccc2n1)C(=O)NC(CC(=O)O)C(=O)COc1c(F)cccc1F` (stereo not drawn), the “NF-kB SEAP reporter activity” value in the assay on RAW-Dual [1] (setting [4]) came to 1.01; with RAW-Dual [1] (setting [5]), 1.14.

`CC12CCC3C(CCC4C(C)(C(=O)O)CCCC34C)(CC1=O)C2` (stereo not drawn) (library stock concentration (final ~1000-fold dilution): 10 mM): the “NF-kB SEAP reporter activity” value in the assay on RAW-Dual [2] (agonist: LPS (TLR4) 0.1 ug/mL) came out at 1.41; in the assay on RAW-Dual [2] (setting [6]), 1.11; in the assay on RAW-Dual [2] (setting [7]), 1.13; in the assay with RAW-Dual [2] (setting [8]) it was 1.02.

For the compound `CC12CCC3C(CCC4C(C)(C(=O)O)CCCC34C)(CC1=O)C2` (stereo not drawn), the “NF-kB SEAP reporter activity” value in the assay with RAW-Dual [1] (setting [4]) amounted to 0.95; with RAW-Dual [1] (setting [5]), 1.14.

Consider `O=C1OC(=O)C2C3CCC(O3)C12` (stereo not drawn), for which the “NF-kB SEAP reporter activity” value with RAW-Dual [1] (setting [4]) was 1.93; with RAW-Dual [1] (setting [5]), 2.03.

Turning to `O=C1OC(=O)C2C3CCC(O3)C12` (stereo not drawn) (library stock concentration (final ~1000-fold dilution): 10 mM), the “NF-kB SEAP reporter activity” value in the assay on RAW-Dual [2] (agonist: LPS (TLR4) 0.1 ug/mL) was 3.23; in the assay on RAW-Dual [2] (setting [6]) it was 2; in the assay on RAW-Dual [2] (setting [7]), 1.84; with RAW-Dual [2] (setting [8]), 1.76.

On to `CS(=O)(=O)O.Cc1c(O)cccc1C(=O)NC(CSc1ccccc1)C(O)CN1CC2CCCCC2CC1C(=O)NC(C)(C)C` (stereo not drawn), for which the “NF-kB SEAP reporter activity” value was 2.13 in the assay with RAW-Dual [1] (setting [4]) and 2.22 with RAW-Dual [1] (setting [5]).

Consider `CC(C)(C)NC(=O)C1CN(Cc2cccnc2)CCN1CC(O)CC(Cc1ccccc1)C(=O)NC1c2ccccc2CC1O.O=S(=O)(O)O` (stereo not drawn), for which the “NF-kB SEAP reporter activity” value in the assay with RAW-Dual [1] (setting [4]) came to 1.07; in the assay on RAW-Dual [1] (setting [5]) it was 1.21.

Consider `CS(=O)(=O)O.Cc1c(O)cccc1C(=O)NC(CSc1ccccc1)C(O)CN1CC2CCCCC2CC1C(=O)NC(C)(C)C` (stereo not drawn) (library stock concentration (final ~1000-fold dilution): 10 mM), for which the “NF-kB SEAP reporter activity” value in the assay on RAW-Dual [2] (agonist: LPS (TLR4) 0.1 ug/mL) worked out at 4.08; with RAW-Dual [2] (setting [6]) it was 1.02; in the assay with RAW-Dual [2] (setting [7]) it was 0.418; in the assay on RAW-Dual [2] (setting [8]) it was 0.656.

`CC(C)(C)NC(=O)C1CN(Cc2cccnc2)CCN1CC(O)CC(Cc1ccccc1)C(=O)NC1c2ccccc2CC1O.O=S(=O)(O)O` (stereo not drawn) (library stock concentration (final ~1000-fold dilution): 10 mM): the “NF-kB SEAP reporter activity” value with RAW-Dual [2] (agonist: LPS (TLR4) 0.1 ug/mL) came out at 1.3; in the assay with RAW-Dual [2] (setting [6]) it was 1.15; with RAW-Dual [2] (setting [7]), 1.2; in the assay with RAW-Dual [2] (setting [8]), 1.34.

In the case of `C=C(C)C(=O)Nc1cccc(-c2ncnc3[nH]cc(C(=O)OCC)c23)c1`, the “NF-kB SEAP reporter activity” value worked out at 1.01 in the assay on RAW-Dual [1] (setting [4]) and 1.18 with RAW-Dual [1] (setting [5]).

Regarding `C=C(C)C(=O)Nc1cccc(-c2ncnc3[nH]cc(C(=O)OCC)c23)c1` (library stock concentration (final ~1000-fold dilution): 10 mM), the “NF-kB SEAP reporter activity” value with RAW-Dual [2] (agonist: LPS (TLR4) 0.1 ug/mL) came out at 1.36; in the assay with RAW-Dual [2] (setting [6]), 1.14; with RAW-Dual [2] (setting [7]), 1.44; in the assay with RAW-Dual [2] (setting [8]), 1.27.

As for `C=C1C(=O)OC2/C=C(\C)CC/C=C(\C)CCC12` (stereo not drawn) (library stock concentration (final ~1000-fold dilution): 10 mM), the “NF-kB SEAP reporter activity” value came out at 0.231 with RAW-Dual [2] (agonist: LPS (TLR4) 0.1 ug/mL), 0.213 in the assay with RAW-Dual [2] (setting [6]), 0.153 with RAW-Dual [2] (setting [7]) and 0.197 in the assay on RAW-Dual [2] (setting [8]).

As for `C=C1C(=O)OC2/C=C(\C)CC/C=C(\C)CCC12` (stereo not drawn), the figures for the “NF-kB SEAP reporter activity” value with RAW-Dual [1] (setting [4]) and in the assay on RAW-Dual [1] (setting [5]) were 0.262 and 0.198, respectively.

As to `CC(=O)ON=C1C(c2c(O)[nH]c3cc(Br)ccc23)=Nc2ccccc21`, the “NF-kB SEAP reporter activity” value is 1.07 in the assay on RAW-Dual [1] (setting [4]) and 1.48 with RAW-Dual [1] (setting [5]).

Consider `CC(=O)ON=C1C(c2c(O)[nH]c3cc(Br)ccc23)=Nc2ccccc21` (library stock concentration (final ~1000-fold dilution): 10 mM), for which the “NF-kB SEAP reporter activity” value with RAW-Dual [2] (agonist: LPS (TLR4) 0.1 ug/mL) was 3.28; in the assay on RAW-Dual [2] (setting [6]), 1.19; with RAW-Dual [2] (setting [7]) it was 1.55; with RAW-Dual [2] (setting [8]), 1.41.

As to `CCN(CC)CCOC(=O)C(Cc1cccc2ccccc12)CC1CCCO1.O=C(O)C(=O)O` (stereo not drawn) (library stock concentration (final ~1000-fold dilution): 10 mM), the “NF-kB SEAP reporter activity” value amounted to 1.08 in the assay on RAW-Dual [2] (agonist: LPS (TLR4) 0.1 ug/mL), 0.731 in the assay on RAW-Dual [2] (setting [6]), 0.761 with RAW-Dual [2] (setting [7]) and 1.01 in the assay with RAW-Dual [2] (setting [8]).

`CCN(CC)CCOC(=O)C(Cc1cccc2ccccc12)CC1CCCO1.O=C(O)C(=O)O` (stereo not drawn): the “NF-kB SEAP reporter activity” value in the assay on RAW-Dual [1] (setting [5]) was determined as 0.821.

In the case of `Nc1nc(NCCNc2ncc(-n3ccnc3)c(-c3ccc(Cl)cc3Cl)n2)ccc1[N+](=O)[O-]`, the figures for the “NF-kB SEAP reporter activity” value in the assay on RAW-Dual [1] (setting [4]) and in the assay with RAW-Dual [1] (setting [5]) were 2.49 and 2.25, respectively.

For the compound `Nc1nc(NCCNc2ncc(-n3ccnc3)c(-c3ccc(Cl)cc3Cl)n2)ccc1[N+](=O)[O-]` (library stock concentration (final ~1000-fold dilution): 10 mM), the “NF-kB SEAP reporter activity” value with RAW-Dual [2] (agonist: LPS (TLR4) 0.1 ug/mL) was 2.5; with RAW-Dual [2] (setting [6]), 2.96; with RAW-Dual [2] (setting [7]), 1.46; in the assay on RAW-Dual [2] (setting [8]), 2.83.
